What all share (assay): DAPPL (digital affinity profiling via proximity ligation, sequencing); 10 mM Tris-HCl pH 7.5, 50 mM NaCl, 1 mM DTT, 4% glycerol, room temperature, 30 min; GST-TFs on glutathione beads, 16-mer random dsDNA library, 0.1% formaldehyde crosslink after washing; high values mean tight binding
Holding throughout (details): protein: recombinant; tags: N-terminal GST; dsDNA, one strand shown

The target of test [1] is T1, FLI1 (Homo sapiens, UniProt Q01543 1-452).
T1 sequence: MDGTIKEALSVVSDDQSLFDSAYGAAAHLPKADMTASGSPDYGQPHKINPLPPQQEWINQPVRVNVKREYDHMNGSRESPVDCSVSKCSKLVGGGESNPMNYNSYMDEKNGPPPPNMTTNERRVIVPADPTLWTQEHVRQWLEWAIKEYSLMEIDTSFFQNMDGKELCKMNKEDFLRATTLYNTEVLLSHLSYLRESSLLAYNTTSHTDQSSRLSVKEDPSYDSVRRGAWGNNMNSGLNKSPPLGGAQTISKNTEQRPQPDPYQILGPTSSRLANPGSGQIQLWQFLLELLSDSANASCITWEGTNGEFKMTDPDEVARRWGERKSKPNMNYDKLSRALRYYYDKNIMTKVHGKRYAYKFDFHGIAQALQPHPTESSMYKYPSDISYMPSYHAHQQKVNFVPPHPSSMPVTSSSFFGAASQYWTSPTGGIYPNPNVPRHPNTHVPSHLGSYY
The procedure, abridged: (§1)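 In yeast, human transcription factors were expressed with a GST fusion, then pulled down on glutathione beads and given DNA barcodes. Pooled with a tag-only sample, they were exposed to 200 nmole of a 16-mer random double-stranded DNA library (Tris/NaCl/DTT/glycerol buffer, room temperature, 30 min), washed, crosslinked with 0.1% formaldehyde, proximity-ligated using BsaI/T4 ligase for 1 h at 37 °C, PCR-amplified and read on an Illumina NextSeq500. Each hexamer's frequency of reads for a factor, divided by the matching frequency for the tag-only sample, gives the binding signal.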

The target in test [2] is T2, ELK1 (Homo sapiens, UniProt P19419 1-428).
T2 sequence: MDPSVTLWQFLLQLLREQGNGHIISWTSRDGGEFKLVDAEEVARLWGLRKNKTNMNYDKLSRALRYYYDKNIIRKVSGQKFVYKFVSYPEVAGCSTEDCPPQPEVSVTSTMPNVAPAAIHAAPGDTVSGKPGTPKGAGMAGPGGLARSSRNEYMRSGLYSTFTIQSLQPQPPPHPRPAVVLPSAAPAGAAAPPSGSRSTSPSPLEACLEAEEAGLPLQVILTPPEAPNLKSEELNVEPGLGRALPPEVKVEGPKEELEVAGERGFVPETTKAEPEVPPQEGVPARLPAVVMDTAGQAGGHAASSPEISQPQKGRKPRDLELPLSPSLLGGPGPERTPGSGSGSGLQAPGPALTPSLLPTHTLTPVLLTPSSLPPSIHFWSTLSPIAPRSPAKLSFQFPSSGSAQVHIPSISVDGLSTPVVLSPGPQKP
In outline: as §1

The target of test [3] is T3, GABPA (Homo sapiens, UniProt Q06546 1-454).
T3 sequence: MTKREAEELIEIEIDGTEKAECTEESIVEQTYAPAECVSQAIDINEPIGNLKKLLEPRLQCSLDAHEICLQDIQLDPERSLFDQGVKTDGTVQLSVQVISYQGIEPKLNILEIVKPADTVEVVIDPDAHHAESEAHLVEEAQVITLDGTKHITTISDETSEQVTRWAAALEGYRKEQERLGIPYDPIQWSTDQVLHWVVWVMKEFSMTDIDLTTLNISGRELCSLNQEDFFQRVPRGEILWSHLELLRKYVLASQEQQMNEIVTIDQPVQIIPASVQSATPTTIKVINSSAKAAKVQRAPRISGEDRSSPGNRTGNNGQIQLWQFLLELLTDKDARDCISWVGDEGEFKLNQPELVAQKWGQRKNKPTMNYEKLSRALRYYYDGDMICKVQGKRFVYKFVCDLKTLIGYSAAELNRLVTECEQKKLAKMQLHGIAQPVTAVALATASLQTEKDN
The procedure, abridged: as §1

The target in test [4] is T4, ERG (Homo sapiens, UniProt P11308 1-479).
T4 sequence: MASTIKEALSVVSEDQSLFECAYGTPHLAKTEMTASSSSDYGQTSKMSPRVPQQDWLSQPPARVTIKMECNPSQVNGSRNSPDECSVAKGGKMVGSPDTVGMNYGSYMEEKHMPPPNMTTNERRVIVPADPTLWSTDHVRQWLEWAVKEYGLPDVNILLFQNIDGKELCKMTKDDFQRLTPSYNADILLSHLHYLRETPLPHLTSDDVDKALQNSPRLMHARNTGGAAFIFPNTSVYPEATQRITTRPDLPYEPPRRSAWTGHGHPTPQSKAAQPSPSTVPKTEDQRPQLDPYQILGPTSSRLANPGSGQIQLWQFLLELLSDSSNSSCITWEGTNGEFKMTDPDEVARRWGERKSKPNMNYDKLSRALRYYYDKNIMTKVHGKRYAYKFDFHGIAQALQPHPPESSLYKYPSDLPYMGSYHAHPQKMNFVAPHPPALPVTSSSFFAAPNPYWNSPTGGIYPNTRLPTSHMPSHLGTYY
In outline: as §1

Test [5] addresses ELF1 (Homo sapiens, UniProt P32519 1-619). The procedure, abridged:
as §1

For test [6], the target named is T5, EHF (Homo sapiens, UniProt Q9NZC4 1-300).
T5 sequence: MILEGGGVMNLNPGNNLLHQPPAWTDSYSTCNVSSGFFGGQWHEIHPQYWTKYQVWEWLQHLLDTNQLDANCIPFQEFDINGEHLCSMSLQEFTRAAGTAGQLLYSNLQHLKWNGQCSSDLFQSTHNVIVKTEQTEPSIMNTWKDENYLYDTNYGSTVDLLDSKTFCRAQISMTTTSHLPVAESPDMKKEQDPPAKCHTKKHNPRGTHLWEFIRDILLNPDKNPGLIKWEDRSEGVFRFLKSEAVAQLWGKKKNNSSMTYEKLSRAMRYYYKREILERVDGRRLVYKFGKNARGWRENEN
In outline:
as §1

The target in test [7] is SPI1 (Homo sapiens, UniProt P17947 1-270). In outline:
as §1

Test [8] has as its target SPIB (Homo sapiens, UniProt Q01892 1-262). The procedure, abridged: as §1
Test [9] concerns the target T6, ELK3 (Homo sapiens, UniProt P41970 1-407).
T6 sequence: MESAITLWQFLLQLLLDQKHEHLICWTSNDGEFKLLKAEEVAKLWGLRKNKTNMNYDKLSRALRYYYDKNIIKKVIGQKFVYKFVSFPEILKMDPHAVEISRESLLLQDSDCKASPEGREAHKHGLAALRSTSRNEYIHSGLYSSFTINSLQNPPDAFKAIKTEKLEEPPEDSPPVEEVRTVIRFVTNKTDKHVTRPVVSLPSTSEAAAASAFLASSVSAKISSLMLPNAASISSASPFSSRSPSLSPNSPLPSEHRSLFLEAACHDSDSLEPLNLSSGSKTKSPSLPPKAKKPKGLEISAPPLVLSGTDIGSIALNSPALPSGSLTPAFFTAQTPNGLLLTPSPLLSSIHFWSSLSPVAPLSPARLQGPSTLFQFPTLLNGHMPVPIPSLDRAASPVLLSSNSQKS
The procedure, abridged: as §1

Binding signal data for eight sequences are collected here from article PMC7862700, “An all-to-all approach to the identification of sequence-specific readers for epigenetic DNA modifications on cytosine”.

Sequence of SPIB (Q01892 whole entry): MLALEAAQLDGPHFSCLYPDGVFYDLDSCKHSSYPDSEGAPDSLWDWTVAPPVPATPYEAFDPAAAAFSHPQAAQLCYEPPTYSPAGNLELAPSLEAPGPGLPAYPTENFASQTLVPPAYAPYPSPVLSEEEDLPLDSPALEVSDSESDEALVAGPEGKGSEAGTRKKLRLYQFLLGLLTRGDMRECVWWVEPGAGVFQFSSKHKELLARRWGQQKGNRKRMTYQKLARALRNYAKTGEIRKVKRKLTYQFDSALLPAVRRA
Sequence of ELF1 (P32519 whole entry): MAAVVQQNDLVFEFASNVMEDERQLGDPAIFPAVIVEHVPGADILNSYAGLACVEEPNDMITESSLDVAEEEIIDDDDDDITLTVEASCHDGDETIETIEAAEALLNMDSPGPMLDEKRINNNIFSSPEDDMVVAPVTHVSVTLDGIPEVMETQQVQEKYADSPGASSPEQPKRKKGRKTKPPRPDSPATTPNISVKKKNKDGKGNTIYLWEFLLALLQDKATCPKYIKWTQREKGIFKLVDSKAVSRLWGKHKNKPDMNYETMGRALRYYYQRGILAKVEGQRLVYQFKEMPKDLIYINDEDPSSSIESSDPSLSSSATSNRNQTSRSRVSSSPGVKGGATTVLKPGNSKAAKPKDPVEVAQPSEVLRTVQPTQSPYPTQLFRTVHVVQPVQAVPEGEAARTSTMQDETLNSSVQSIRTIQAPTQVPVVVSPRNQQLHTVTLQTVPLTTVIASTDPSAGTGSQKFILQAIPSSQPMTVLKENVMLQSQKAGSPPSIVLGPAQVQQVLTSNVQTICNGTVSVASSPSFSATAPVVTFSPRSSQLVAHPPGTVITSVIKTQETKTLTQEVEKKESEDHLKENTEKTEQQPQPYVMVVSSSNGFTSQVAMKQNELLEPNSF

TTCAAA: the binding signal in test [1] is 1.23 fold enrichment (6-mer frequency, TF over GST control); in test [2], 1.23 fold enrichment (6-mer frequency, TF over GST control); in [3], 1.4 fold enrichment (6-mer frequency, TF over GST control); in test [4], 1.2 fold enrichment (6-mer frequency, TF over GST control); in test [5], 1.34 fold enrichment (6-mer frequency, TF over GST control); in test [6], 1.24 fold enrichment (6-mer frequency, TF over GST control). Also, the binding signal in test [7] was 1.26 fold enrichment (6-mer frequency, TF over GST control); in [8], 1.3 fold enrichment (6-mer frequency, TF over GST control); in test [9], 1.36 fold enrichment (6-mer frequency, TF over GST control).

Turning to TTGTGT, the binding signal was 1.25 fold enrichment (6-mer frequency, TF over GST control) in [1]; 1.28 fold enrichment (6-mer frequency, TF over GST control) in test [2]; 1.15 fold enrichment (6-mer frequency, TF over GST control) in test [3]; 1.12 fold enrichment (6-mer frequency, TF over GST control) in test [4]; 1.18 fold enrichment (6-mer frequency, TF over GST control) in [5]; 1.08 fold enrichment (6-mer frequency, TF over GST control) in test [6]. The binding signal was 1.09 fold enrichment (6-mer frequency, TF over GST control) in [7]; 1.25 fold enrichment (6-mer frequency, TF over GST control) in test [8]; 1.22 fold enrichment (6-mer frequency, TF over GST control) in [9].

For CTTTAT, the binding signal is 1.19 fold enrichment (6-mer frequency, TF over GST control) in test [1]; 1.19 fold enrichment (6-mer frequency, TF over GST control) in test [2]; 1.18 fold enrichment (6-mer frequency, TF over GST control) in test [3]; 1.16 fold enrichment (6-mer frequency, TF over GST control) in test [4]; 1.17 fold enrichment (6-mer frequency, TF over GST control) in [5]; 1.34 fold enrichment (6-mer frequency, TF over GST control) in [6]. Besides, the binding signal was 1.25 fold enrichment (6-mer frequency, TF over GST control) in [7]; 1.19 fold enrichment (6-mer frequency, TF over GST control) in test [8]; 1.25 fold enrichment (6-mer frequency, TF over GST control) in [9].

As to TCATAT, the binding signal in test [1] is 1.21 fold enrichment (6-mer frequency, TF over GST control); in test [2], 1.2 fold enrichment (6-mer frequency, TF over GST control); in [3], 1.26 fold enrichment (6-mer frequency, TF over GST control); in [4], 1.2 fold enrichment (6-mer frequency, TF over GST control); in [5], 1.29 fold enrichment (6-mer frequency, TF over GST control); in test [6] it was 1.24 fold enrichment (6-mer frequency, TF over GST control). In addition, the binding signal in [7] was 1.18 fold enrichment (6-mer frequency, TF over GST control); in test [8], 1.4 fold enrichment (6-mer frequency, TF over GST control); in [9], 1.17 fold enrichment (6-mer frequency, TF over GST control).

As to GATTTT, the binding signal in [1] was 1.16 fold enrichment (6-mer frequency, TF over GST control); in test [2], 1.15 fold enrichment (6-mer frequency, TF over GST control); in test [3], 1.21 fold enrichment (6-mer frequency, TF over GST control); in test [4] it was 1.12 fold enrichment (6-mer frequency, TF over GST control); in test [5], 1.12 fold enrichment (6-mer frequency, TF over GST control); in test [6] it was 1.18 fold enrichment (6-mer frequency, TF over GST control). The binding signal is 1.12 fold enrichment (6-mer frequency, TF over GST control) in [7]; 1.12 fold enrichment (6-mer frequency, TF over GST control) in test [8]; 1.07 fold enrichment (6-mer frequency, TF over GST control) in test [9].

In the case of AACCCT, the binding signal in test [1] was 1.31 fold enrichment (6-mer frequency, TF over GST control); in test [2], 1.4 fold enrichment (6-mer frequency, TF over GST control); in [3], 1.29 fold enrichment (6-mer frequency, TF over GST control); in [4], 1.23 fold enrichment (6-mer frequency, TF over GST control); in [5], 1.35 fold enrichment (6-mer frequency, TF over GST control); in test [6], 1.18 fold enrichment (6-mer frequency, TF over GST control). For the same sequence, the binding signal in test [7] is 1.32 fold enrichment (6-mer frequency, TF over GST control); in test [8], 1.29 fold enrichment (6-mer frequency, TF over GST control); in test [9] it was 1.5 fold enrichment (6-mer frequency, TF over GST control).

On to ATCATC, for which the binding signal was 1.17 fold enrichment (6-mer frequency, TF over GST control) in test [1]; 1.2 fold enrichment (6-mer frequency, TF over GST control) in test [2]; 1.19 fold enrichment (6-mer frequency, TF over GST control) in [3]; 1.17 fold enrichment (6-mer frequency, TF over GST control) in test [4]; 1.25 fold enrichment (6-mer frequency, TF over GST control) in [5]; 1.25 fold enrichment (6-mer frequency, TF over GST control) in test [6]. Also, the binding signal was 1.14 fold enrichment (6-mer frequency, TF over GST control) in [7]; 1.19 fold enrichment (6-mer frequency, TF over GST control) in [8]; 1.08 fold enrichment (6-mer frequency, TF over GST control) in [9].

For the sequence TAAAAG, the binding signal in [1] was 1.12 fold enrichment (6-mer frequency, TF over GST control); in [2] it was 1.18 fold enrichment (6-mer frequency, TF over GST control); in test [3], 1.24 fold enrichment (6-mer frequency, TF over GST control); in test [4], 1.1 fold enrichment (6-mer frequency, TF over GST control); in test [5], 1.12 fold enrichment (6-mer frequency, TF over GST control); in test [6], 1.16 fold enrichment (6-mer frequency, TF over GST control). The binding signal in test [7] is 1.31 fold enrichment (6-mer frequency, TF over GST control); in test [8] it was 1.18 fold enrichment (6-mer frequency, TF over GST control); in test [9] it was 1.15 fold enrichment (6-mer frequency, TF over GST control).
